Bioassay records deposited in PubChem by National Center for Advancing Translational Sciences (NCATS).
DT40 TDP1 no CPT – qHTS for Inhibitors of human tyrosyl-DNA phosphodiesterase 1 (TDP1): qHTS in cells in absence of CPT; DT40 Tdp1-/- hTDP1 cells, no CPT, ATP luminescence, 48 h; Potency, µM (highest dose often 46.2 µM), for inactives: top-dose activity change, negative = growth inhibition, actives largely listed as inhibitors; 420,000 compounds, 15% hits; also: potency is read from the fitted curve at half-maximal effect; % is scaled to controls: 0 for no effect and ±100 for the full control effect; nearly all actives have a fitted effect of over 55% in size
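Growth of hTDP1-complemented DT40 Tdp1-knockout cells is measured by ATP luminescence after at least 48 hr compound exposure at 37 °C, with DMSO substituting for the 20 nM CPT used in the parallel screen.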
TDP1 inh – inhibitors of human tyrosyl-DNA phosphodiesterase TDP1 | 350,000 compounds, 0.28% hits | recombinant TDP1, AlphaScreen DNA substrate cleavage | Potency, µM (titrated, usually from 130 µM), inactives show at the highest dose activity change, negative = inhibition, most hits filed as inhibitors | AID 485290 | Q9NUW8; also: potency is read from the fitted curve at half-maximal effect; % is scaled to controls: 0 for no effect and ±100 for the full control effect; nearly all actives have a fitted effect of over 40% in size
Target sequence (Q9NUW8 whole entry, looked up): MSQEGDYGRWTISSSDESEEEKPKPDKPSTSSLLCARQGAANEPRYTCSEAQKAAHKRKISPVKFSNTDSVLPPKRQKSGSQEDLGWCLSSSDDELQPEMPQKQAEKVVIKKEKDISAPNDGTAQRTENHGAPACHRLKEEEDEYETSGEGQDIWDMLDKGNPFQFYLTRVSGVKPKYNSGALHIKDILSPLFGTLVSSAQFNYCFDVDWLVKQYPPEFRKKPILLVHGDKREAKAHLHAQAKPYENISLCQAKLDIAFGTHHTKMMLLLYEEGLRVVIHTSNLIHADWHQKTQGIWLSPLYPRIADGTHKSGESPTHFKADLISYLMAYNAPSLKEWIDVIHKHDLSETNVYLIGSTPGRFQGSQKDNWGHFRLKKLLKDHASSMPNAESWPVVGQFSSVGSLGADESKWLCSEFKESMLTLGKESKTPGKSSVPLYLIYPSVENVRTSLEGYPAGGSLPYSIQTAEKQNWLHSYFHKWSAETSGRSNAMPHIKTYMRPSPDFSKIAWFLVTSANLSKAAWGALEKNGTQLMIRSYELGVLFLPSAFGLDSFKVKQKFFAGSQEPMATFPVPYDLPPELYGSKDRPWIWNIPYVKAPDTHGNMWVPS
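Recombinant human Tdp1 (E. coli-expressed, 1 nM final) preincubated with compounds 15 min at room temperature, then 5'-biotin/3'-phosphotyrosine-FITC DNA substrate (15 nM final) added for 5 min. AlphaScreen beads (10 ug/ml final) added 10 min; cleavage lowers signal.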
DT40 TDP1 CPT – growth inhibition of DT40 Tdp1-/-;hTDP1 cells with camptothecin (screen for TDP1 inhibitors); chicken DT40 Tdp1-/-;hTDP1 cells + 20 nM CPT, ATP luminescence, 48 h; Potency, µM (doses to about 46.2 µM), inactives show at the top dose activity change, negative = growth inhibition, usual class: inhibitors; 420,000 compounds, 12% hits; also: potency is read from the fitted curve at half-maximal effect; % is scaled to controls: 0 for no effect and ±100 for the full control effect; nearly all actives have a fitted effect of over 55% in size
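Chicken DT40 Tdp1-/- cells stably complemented with human TDP1 were seeded at 400 cells/well in medium containing 20 nM camptothecin, exposed to pin-transferred compounds, and grown at 37 °C for at least 48 hr. Viability was read as ATP luminescence.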
IL1B secr inh – blocks inflammasome-driven IL-1 beta release; activity change, % at 57.5 µM; 360,000 compounds, 4.7% hits; THP-1 LPS/ATP IL-1B secretion, AlphaLISA, 16 h; stronger effect = lower value; in the data active = activity change below about -50%; inconclusive = mostly about -30% to -49%; also: % is scaled to controls: 0 for no effect and ±100 for the full control effect
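THP-1 cells pretreated 1 hr with compounds (up to 57.5 uM final), then stimulated with LPS (250 ng/mL final) plus ATP (1.25 mM final); secreted IL-1B measured by AlphaLISA after 16 hr, decreased signal indicating inhibition.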
HepG2 tox-1 – HepG2 cytotoxicity, counter-screen for TGF-b inhibitors; HepG2 CAGA-GFP viability, ATP luminescence, 18 h; Potency, µM (titrated, usually from 46.1 µM), for the others: top-dose activity change, negative = cytotoxicity, hits mostly cytotoxic; 410,000 compounds, 0.76% hits; also: potency is read from the fitted curve at half-maximal effect
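HepG2 CAGA-GFP cells (1000/well, DMEM with 1% FBS) received compound, then TGF-beta at 500 pg/mL final, and were incubated 18 hours at 37 degrees C. Viability was read by CellTiter-Glo luminescence. Media-only wells were set as complete cell-killing and DMSO as no toxicity.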
TGFb SMAD3 inh – inhibitors of TGF-b signaling. AID 588855. HepG2 CAGA-GFP TGF-b/SMAD3 reporter, GFP fluorescence, 18 h; TGF-beta stimulated, 500 pg/mL final. Potency, µM (highest dose often 46.1 µM), without a hit: at the top dose activity, negative = inhibition, actives largely listed as inhibitors. 410,000 compounds, 1.2% hits; also: potency is read from the fitted curve at half-maximal effect; % is scaled to controls: 0 for no effect and ±100 for the full control effect; nearly all actives have a fitted effect of over 65% in size
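Smad-responsive CAGA-GFP expression was quantified in HEPG2 cells exposed to compounds and 500 pg/mL final TGF-beta for 18 h at 37 degrees C; unstimulated wells defined full inhibition.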
TGFb CAGA inh – confirmation of TGF-b signaling inhibitors in HepG2 reporter cells; shares compounds with TGFb SMAD3 inh; HepG2 CAGA-GFP TGF-b reporter, GFP fluorescence, 18 h; cells stimulated with TGF-beta, 500 pg/mL; Potency, µM (titrated, usually from 46.1 µM), for inactives: at the top dose activity, negative = inhibition, hits mostly inhibitors; 1,600 compounds, 63% hits; AID 720534; also: potency is read from the fitted curve at half-maximal effect; % is scaled to controls: 0 for no effect and ±100 for the full control effect; nearly all actives have a fitted effect of over 65% in size
HepG2 tox-2 – toxic to HepG2 cells in TGF-b counterscreen; shares compounds with TGFb SMAD3 inh; HepG2 CAGA-GFP viability, ATP luminescence, 18 h; cells stimulated with TGF-beta, 500 pg/mL; Potency, µM (highest dose often 46.1 µM), for the others: at the top dose activity, negative = cytotoxicity, usual class: inhibitors; 1,600 compounds, 27% hits; AID 720535; also: potency is read from the fitted curve at half-maximal effect; % is scaled to controls: 0 for no effect and ±100 for the full control effect; nearly all actives have a fitted effect of over 70% in size
CCL64 TGFb inh – blocks TGF-b signaling in CCL64 reporter cells. shares compounds with TGFb SMAD3 inh. CCL64 CAGA-GFP reporter, TGF-b stimulated, GFP fluorescence, 18 h. Potency, µM (highest dose often 46.1 µM), for inactives: top-dose activity, negative = inhibition, hits mostly inhibitors. 1,600 compounds, 41% hits. AID 720536; also: potency is read from the fitted curve at half-maximal effect; nearly all actives have a fitted effect of over 65% in size
TGFb COP inh – validation of TGF-b inhibitors in HepG2 COP promoter reporter. shares compounds with TGFb SMAD3 inh. HepG2 COP-GFP TGF-b reporter, GFP fluorescence, 18 h; cells stimulated by added recombinant TGF-beta. Potency, µM (doses to about 46.1 µM), inactives show at the top dose activity, negative = inhibition, actives largely listed as inhibitors. 1,600 compounds, 3% hits. AID 720537; also: potency is read from the fitted curve at half-maximal effect; nearly all actives have a fitted effect of over 70% in size
* = called active by the depositor; [ ] = remark or other dose. Sampled rows, rich in hits. Any-hit rate of the full collection: about 19%. Unless noted, calls follow the shape of the dose curve; as a rule, active = well fitted curve in the direction sought with a large enough effect; inconclusive = small, poorly fitted or top-dose-only effect, or another doubt; inactive = no such curve, though single readings can be large; an effect the other way counts as inactive or inconclusive.

Cc1cccc(C)c1NC(=O)CCC(=O)N1Cc2ccccc2Oc2ncccc21 was read as DT40 TDP1 no CPT -26.0%, TDP1 inh 3.2%, DT40 TDP1 CPT -6.9%, HepG2 tox-1 1.0% and TGFb SMAD3 inh 2.9%.
c1ccc(-c2cc3nc(NCC4CC4)nc(NCC4CCCCC4)c3s2)cc1 was read as DT40 TDP1 no CPT 2.91µM*, DT40 TDP1 CPT 4.61µM*, IL1B secr inh -108.6*, HepG2 tox-1 17.8µM*, TGFb SMAD3 inh 10µM*, TGFb CAGA inh 23.1µM*, HepG2 tox-2 7.31µM*, CCL64 TGFb inh 5.17µM* and TGFb COP inh -35.5%.
Screening Oc1c(CN2CCCCC2)cc(Br)c2cccnc12 returned DT40 TDP1 no CPT 5.17µM*, TDP1 inh 9.3%, DT40 TDP1 CPT 5.17µM*, IL1B secr inh 106.0, HepG2 tox-1 -46.2%, TGFb SMAD3 inh 2.82µM*, TGFb CAGA inh 20.6µM*, HepG2 tox-2 inconclusive, CCL64 TGFb inh 7.31µM* and TGFb COP inh 18.8%.
`CC(=O)OC(C)(C)/C=C/C(=O)[C@](C)(O)C1[C@H](O)C[C@@]2(C)C3CC=C4C(C=C(O[C@@H]5O[C@H](CO)[C@@H](O)[C@H](O)[C@H]5O)C(=O)C4(C)C)[C@]3(C)C(=O)C[C@]12C` (some centres undefined) gave DT40 TDP1 no CPT 1.84µM*, TDP1 inh 0.5%, DT40 TDP1 CPT 1.64µM*, IL1B secr inh -15.8, HepG2 tox-1 -31.2%, TGFb SMAD3 inh 5.01µM*, TGFb CAGA inh 5.17µM*, HepG2 tox-2 inconclusive, CCL64 TGFb inh 3.26µM* and TGFb COP inh 2.6%.
`O[C@@H]1CO[C@H]2[C@@H]1OC[C@@H]2O` gave DT40 TDP1 no CPT -7.5% and DT40 TDP1 CPT 8.0%.
`CCOC(=O)Nc1nc(-c2ccccc2)c(C(=O)c2ccc(Cl)cc2)s1` gave DT40 TDP1 no CPT 0.92µM*, TDP1 inh 8.8%, DT40 TDP1 CPT 0.731µM*, IL1B secr inh 35.6, HepG2 tox-1 16.0%, TGFb SMAD3 inh 8.91µM*, TGFb CAGA inh 7.31µM*, HepG2 tox-2 -8.7%, CCL64 TGFb inh 9.2µM* and TGFb COP inh 3.0%.
Screening O=S(=O)(c1ccc(Cl)nc1)N1CCCC1 returned DT40 TDP1 no CPT 18.0%, TDP1 inh -0.2%, DT40 TDP1 CPT 3.7%, IL1B secr inh -2.5, HepG2 tox-1 -0.1% and TGFb SMAD3 inh 2.0%.
Screening CC(=O)OC1CCC2(C)C(CCC3C4CC=C(C(C)=O)C4(C)OC(=O)CC32)C1 (centres undefined) returned DT40 TDP1 no CPT 2.06µM*, DT40 TDP1 CPT 2.31µM*, IL1B secr inh -107.4*, HepG2 tox-1 12.6µM*, TGFb SMAD3 inh 3.98µM*, TGFb CAGA inh 18.4µM*, HepG2 tox-2 11.6µM*, CCL64 TGFb inh 2.91µM* and TGFb COP inh inconclusive.
Screening COC(=O)N1CCC2(CCCN(C(=O)Nc3cccc(F)c3)C2)CC1 returned DT40 TDP1 no CPT -4.0% and DT40 TDP1 CPT -0.1%.
For Cc1cc(C(=O)N2CCN(C/C=C/c3ccccc3)CC2)cs1 the results were DT40 TDP1 no CPT -31.1%, TDP1 inh 1.0%, DT40 TDP1 CPT 2.8%, IL1B secr inh 1.4, HepG2 tox-1 -7.7%, TGFb SMAD3 inh 15.8µM*, TGFb CAGA inh inconclusive, HepG2 tox-2 -17.5%, CCL64 TGFb inh 9.1% and TGFb COP inh -22.3%.
For O=C(c1ccc2ccccc2c1)C1CCCN(C(=O)c2cnccn2)C1 (centres undefined) the results were DT40 TDP1 no CPT -21.6%, DT40 TDP1 CPT inconclusive, IL1B secr inh 28.3, HepG2 tox-1 5.5% and TGFb SMAD3 inh 4.7%.
Screening COc1ccc(/C=C2/CCCC(CN(C)C)C2=O)cc1 (centres undefined) returned DT40 TDP1 no CPT 0.581µM*, DT40 TDP1 CPT 0.517µM*, IL1B secr inh -72.1*, HepG2 tox-1 -32.8%, TGFb SMAD3 inh 6.31µM*, TGFb CAGA inh 2.59µM*, HepG2 tox-2 7.31µM*, CCL64 TGFb inh 4.11µM* and TGFb COP inh inconclusive.
Screening O=S(=O)(CC(CN1CCCCC1)N1CCCCC1)c1ccc2ccccc2c1 (centres undefined) returned DT40 TDP1 no CPT 2.59µM*, TDP1 inh 2.7%, DT40 TDP1 CPT 5.17µM*, IL1B secr inh -96.7*, HepG2 tox-1 11.2µM*, TGFb SMAD3 inh 3.16µM*, TGFb CAGA inh 13µM*, HepG2 tox-2 13µM*, CCL64 TGFb inh inconclusive and TGFb COP inh inconclusive.
For COc1cccc(/C=C2/CCC(CN(C)C)C2=O)c1 (centres undefined) the results were DT40 TDP1 no CPT 2.31µM*, DT40 TDP1 CPT 2.31µM*, IL1B secr inh -100.3*, HepG2 tox-1 -97.5%, TGFb SMAD3 inh 2.51µM*, TGFb CAGA inh 2.59µM*, HepG2 tox-2 5.8µM*, CCL64 TGFb inh 1.46µM* and TGFb COP inh inconclusive.
